Assay results reported in ChEMBL document CHEMBL4513216, “Probing the Open Global Health Chemical Diversity Library for Multistage-Active Starting Points for Next-Generation Antimalarials” (ACS Infect Dis, 2020).
Hit rate of the full screen: of about 68,000 compounds, about 2,700 (4%) showed an effect of 50% or more. The entries come from a sample that favours strong results as a whole.

Each compound was assayed on Plasmodium berghei (assay: Screen against P. berghei liver stage (PbLuc), transformed with Luciferase, at 2uM). Conditions: tested at 2 uM.
Type: functional, HepG2

SMILES | INHIBITION [%]
Cn1nccc1CN1CCOC(c2cccc(Nc3ccccn3)n2)C1 (configuration not stated) | -88.78
Cc1ccc(NC2CCN(C(=O)c3cccnc3O)CC2)nn1 | -31.57
Cc1nc(CO[C@H]2CN(Cc3cccs3)[C@@H]3COC[C@H]23)cs1 | 56.76
CC(C)CNC(=O)[C@H]1CCS(=O)(=O)[C@@H]2CN(Cc3cccnc3)C[C@H]12 | 35.07
CC(=O)Nc1nc(COc2nc(C)no2)cs1 | -4.89
Cc1nc(CC(=O)N2CCC(Nc3cccnn3)CC2)cs1 | 3.97
Cc1nc2c(c(NCCc3nccs3)n1)CCN(CC1CC1)CC2 | -28.09
COc1ccc(CN(C)c2ncc(S(N)(=O)=O)s2)c(OC)c1 | 67.36
C[S+]([O-])c1nncn1CC(=O)c1ccc2c(c1)CCC2 (configuration not stated) | 61.82
CCN(Cc1cccc(C(N)=O)c1)c1ccccc1 | 36.74
CC1CCN(CCCNS(=O)(=O)c2cc(F)cc(F)c2)CC1 | 14.52
CSc1ccc(NC(=O)COCc2ccccc2)nc1 | 12.43
Fc1ccccc1Cn1c(C2CCNCC2)cc2cccnc21 | -23.54
CCc1nc(CN(C(C)=O)C2CCN(CCc3ccncc3)C2)no1 (configuration not stated) | -21.22
Cc1nc[nH]c1C(=O)N1CCC2(CN(C)C(=O)O2)C1 (configuration not stated) | 36.22
COCCN1CCN(c2nc(O)cc(Cc3ccccc3F)n2)CC1 | -35.66

SMILES | INHIBITION [%]
CN1C[C@@H](F)[C@@H](OCc2nc3ccccc3[nH]2)C1 | 40.83
C/C(=C\c1ccccc1)CN1CCCC(c2nnc3n2CCNCC3)C1 (configuration not stated) | 36.51
CN(C)C[C@@H]1CCC[C@@H]2CN(c3nccc(C(F)(F)F)n3)C[C@@H]21 | 16.87
CC(C)C(=O)N1CCCC(Cc2ncccn2)C1 (configuration not stated) | -24.73
COc1ccc(CC(=O)N2CCN(Cc3ccco3)C[C@@H]2C)cc1 | 19.69
Cc1cccc(S(=O)(=O)N2C[C@@H]3C[C@H](C(=O)NC4CCC4)[C@H](C2)O3)c1 | 12.57
CNC(=O)NC(=O)Cn1cc(-c2ccccc2)cn1 | 54.92
Cc1nnc(C(C)N(C)Cc2c(C)nn(-c3ccccc3)c2C)o1 (configuration not stated) | 52.08
CN1CCO[C@@H]2CN(C(=O)NCc3ccccc3)CC[C@@H]2C1 | 69.86
c1ccc(C2CCCN2Cc2nc(-c3cnccn3)no2)nc1 (configuration not stated) | -5.19
CSCCc1n[nH]c2c1CN(S(=O)(=O)c1cn(C)c(C)n1)CC2 | 41.07
N#Cc1cccnc1NCc1cccc(C(=O)NCC2CCCCO2)c1 (configuration not stated) | 27.85
O=C(C1CC1)N1CCC2(CCN(Cc3cccc(F)c3)CC2)CC1 | 27.05
CN(CCc1cccs1)C(=O)Nc1ccc2c(c1)C(=O)N(C)CC2 | 5.28
COc1ccnc(CN2CCCC(CCc3ccccc3)C2)c1OC (configuration not stated) | 11.37
COc1cc(CN2CCC(COCc3ccccc3)CC2)cc(OC)c1 | 55.25
